# Experimental data published in PubChem BioAssay (NCI).
# The panel holds about 83,000 compounds, 20% with a hit somewhere; the sample as a whole holds those more often.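 48-hour exposure, single concentration, 96-well plates; percent growth endpoint where 0 means no net growth. Active: below 10.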 Unmarked numbers belong to inactive results. Active and inactive are the calls of the source.
# Tests used:
# Assay in all cases: NCI-60 one-dose screen, 48 h (100 = growth as untreated, 0 = no growth, -100 = all killed)
# [1] = tested on: DU-145 prostate; conditions: 10 µM unless noted
# [2] = tested on: K-562 leukemia; conditions: 10 µM unless noted
# [3] = tested on: MALME-3M melanoma; conditions: 10 µM unless noted
# [4] = tested on: RXF 393 renal; conditions: 10 µM unless noted
# [5] = tested on: SF-295 CNS; conditions: 10 µM unless noted
# [6] = tested on: UACC-257 melanoma; conditions: 10 µM unless noted
# [7] = tested on: HCT-15 colon; conditions: 10 µM
# [8] = tested on: HT29 colon; conditions: 10 µM unless noted
# [9] = tested on: SNB-75 CNS; conditions: 10 µM unless noted
# [10] = tested on: SNB-19 CNS; conditions: 10 µM unless noted
# [11] = tested on: PC-3 prostate; conditions: 10 µM unless noted
# [12] = tested on: SK-MEL-5 melanoma; conditions: 10 µM unless noted
# [13] = tested on: LOX IMVI melanoma; conditions: 10 µM unless noted
# [14] = tested on: CAKI-1 renal; conditions: 10 µM unless noted
# [15] = tested on: A498 renal; conditions: 10 µM unless noted
# [16] = tested on: HL-60(TB) leukemia; conditions: 10 µM unless noted
# [17] = tested on: MOLT-4 leukemia; conditions: 10 µM
# [18] = tested on: T-47D breast; conditions: 10 µM unless noted
# [19] = tested on: BT-549 breast; conditions: 10 µM
# [20] = tested on: HCC-2998 colon; conditions: 10 µM unless noted
Structure (SMILES),growth [1],growth [2],growth [3],growth [4] [%],growth [5],growth [6],growth [7],growth [8],growth [9] [%],growth [10] [%],growth [11],growth [12],growth [13],growth [14] [%],growth [15],growth [16],growth [17],growth [18],growth [19] [%],growth [20]
O=c1[nH]c2cc(Cl)ccc2n1C1CCN(CCCC(c2ccc(F)cc2)c2ccc(F)cc2)CC1,-0.502% (active),-59.9% (active),-1.17% (active),30.5,-27.6% (active),-81.4% (active),-30.3% (active),-36.9% (active),60.7,73.8,7.82% (active),-80.9% (active),-91.9% (active),30,-90.2% (active),-70.7% (active),-28.3% (active),41.5%,78.4,-63.4% (active)
COC1=CC(=O)OC(CCc2ccc3c(c2)OCO3)C1 (stereo not given),122%,122%,136%,70.2,116%,97.8%,103%,97.1%,96.3,103,106%,102%,98.5%,120,101%,113%,121%,94.7%,92.5,132%
c1ccc(CCN2CCCCC2Cc2ccccc2)cc1 (stereo not given),,101%,97.7%,117,91.4%,98.5%,104%,72.8%,,111,103%,94.8%,90.9%,101,89.5%,80.3%,92.7%,86.2%,111,83.6%
O=[N+]([O-])c1ccccc1N1CCNCC1,108%,91.7%,89%,121,104%,94.4%,105%,85.4%,92.5,102,103%,102%,95.8%,94.1,97.6%,80.1%,103%,-4.84% (active),111,100%
CC(=O)N(C)C1=Nc2ccc(Cl)cc2C(c2ccccc2)=[N+]([O-])C1,115%,109%,121%,109,107%,95.7%,108%,104%,95.9,96.3,91%,105%,95.4%,99.8,106%,135%,101%,94.9%,106,
Cc1cc([N+](=O)[O-])c(Cl)cc1NS(=O)(=O)c1ccccc1,104%,71%,37.9%,91.9,65.7%,,73.1%,82.1%,64.1,79.1,81.2%,43.6%,81.2%,63.7,67.2%,57.3%,74.5%,59.5%,62.5,80.6%
C[C@]12CC[C@@H]3C4=C(CC[C@H]3[C@@H]1CC[C@@H]2O)CC(=O)CC4,116%,96.9%,116%,100,102%,92.8%,100%,105%,101,95.2,103%,59%,90.2%,92,90.6%,99.5%,89%,95.4%,122,104%
CC(=O)Oc1ccc(Cl)cc1,,94.5%,96.7%,105,112%,95.1%,95.1%,98.3%,81.9,91.2,91.3%,104%,90.5%,90.5,82.2%,98.4%,90.3%,94.2%,98.3,96.1%
